Drawing on the supplement of paper PMC10127200, this text covers Euclidean distance for 40 molecules.

Structures are written as SMILES. Values joined by “and” are separate entries in the source; they are usually repeats but may differ in a detail not shown here. Identical values can stand only once. Counter-ions that a name gives are not always drawn.

In the first test the test system is A549. Briefly: Euclidean distance of Cell Painting phenotypic profile (signed KS, 77 features) to DMSO centroid (dimensionless distance); 5 or 10 uM (library dependent); higher = stronger phenotypic change vs DMSO (phenoactivity). The conditions noted are these: 48 h. Summed up: (§1)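 Five cancer lines and a healthy fibroblast line received library compounds at 10 or 5 uM (library-dependent, 0.1% DMSO final) for 48 h. Stained cells were imaged confocally at 20X (9 fields/well). Harmony extracted 77 features, each scored as a signed Kolmogorov-Smirnov statistic against same-plate vehicle wells. Profiles were plate-position corrected, correlation-weighted and replicate-averaged at the top dose. Phenoactivity is the Euclidean distance from each profile to the median vehicle profile.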
In the case of `OC(Cn1cncn1)(Cn1cncn1)c1ccc(F)cc1F` [Fluconazole], the Euclidean distance worked out at 1.3.

The molecule `Cc1ccc(=O)n(-c2ccccc2)c1` [Pirfenidone] displayed an Euclidean distance of 0.718.

For `CN(C)CCC=C1c2ccccc2CCc2ccccc21` [Amitriptyline HCl], the Euclidean distance was 1.54.

Regarding `CO[C@@H]1[C@@H](O[C@@H]2O[C@H](C)[C@@H](O[C@H]3C[C@@](C)(O)[C@@H](OC(=O)CC(C)C)[C@H](C)O3)[C@H](N(C)C)[C@H]2O)[C@@H](CC=O)C[C@@H](C)[C@@H](O)/C=C/C=C/C[C@@H](C)OC(=O)C[C@H]1OC(C)=O` [Josamycin], the Euclidean distance amounted to 1.07.

With `C[C@H]1NCc2cc(-c3ccc4c(=O)c(C(=O)O)cn(C5CC5)c4c3OC(F)F)ccc21` [Garenoxacin], the Euclidean distance came out at 0.876.

As to `Cc1ccc2c(c1)C(=O)C1(O)CCN(c3ccccc3)C1=N2` (single isomer, unassigned; (-)) [(-)-Blebbistatin], the Euclidean distance was determined as 1.46.

`C=CCCCCCCCCC(=O)[O-].C=CCCCCCCCCC(=O)[O-].[Zn+2]` [Zinc Undecylenate] registered an Euclidean distance of 2.06.

A further test concerns DU145. The description is as above. To be noted: 48 h. Summed up:
as §1
In turn, `CO/N=C(\C(=O)N[C@@H]1C(=O)N2C(C(=O)O)=C(CSC(=O)c3ccco3)CS[C@H]12)c1csc(N)n1` [Ceftiofur] came in with an Euclidean distance of 0.719.

Consider `C[C@H](CCC(=O)O)[C@H]1CC[C@H]2[C@@H]3[C@H](O)C[C@@H]4C[C@H](O)CC[C@]4(C)[C@H]3C[C@H](O)[C@]12C` [Cholic acid], for which the Euclidean distance amounted to 0.953.

The molecule `O=c1oc2cc(O)ccc2s1` [Tioxolone] gave an Euclidean distance of 0.857.

`Cc1cnc(Nc2ccc(OCCN3CCCC3)cc2)nc1Nc1cccc(S(=O)(=O)NC(C)(C)C)c1` registered an Euclidean distance of 2.95.

`CCCNC(C)C(=O)Nc1ccccc1C` (configuration not stated) [Prilocaine]: the Euclidean distance amounted to 0.708.

`C[C@H]1CNC(=O)c2cnn3ccc(nc23)N[C@H](C)c2cc(F)ccc2O1` had an Euclidean distance of 5.02.

Regarding `CNCCc1ccccn1` [Betahistine mesylate], the Euclidean distance worked out at 1.17.

`CCN1CCC[C@H]1CNC(=O)c1cc(S(N)(=O)=O)ccc1OC` [Levosulpiride] displayed an Euclidean distance of 1.14.

Molecule `S=C(NCc1ccc2c(c1)OCO2)N1CCN(c2ncnc3c2oc2ccccc23)CC1` [Amuvatinib (MP-470)] displayed an Euclidean distance of 1.25.

`Cc1ccc(NC(=O)C2(c3ccc4c(c3)OC(F)(F)O4)CC2)nc1-c1cccc(C(=O)O)c1` [VX-809 (Lumacaftor)] displayed an Euclidean distance of 1.55.

Turning to `CCOC(=O)c1ccc(O)cc1` [Ethylparaben], the Euclidean distance came to 0.901.

In the case of `CCCCCCCCCCCCCCCC(=O)O[C@@H]1[C@@H](O)[C@@H](O)[C@@H]([C@H](NC(=O)[C@@H]2C[C@@H](CCC)CN2C)[C@H](C)Cl)O[C@@H]1SC` [Clindamycin palmitate HCl], the Euclidean distance was found to be 0.981.

`CC(=O)c1c(C)c2cnc(Nc3ccc(N4CCNCC4)cn3)nc2n(C2CCCC2)c1=O`: the Euclidean distance was 5.03 and 4.42.

`CC(C)c1ccc(NC(=O)Cn2cnc3c2c(=O)n(C)c(=O)n3C)cc1` registered an Euclidean distance of 1.22.

`Cc1ccc(C(=O)Nc2ccc(CN3CCN(C)CC3)c(C(F)(F)F)c2)cc1C#Cc1cnc2cccnn12`: the Euclidean distance is 6.75.

Take `CO[C@@H]1[C@H](OC(=O)/C=C/C=C/C=C/C=C/C(=O)O)CC[C@]2(CO2)[C@H]1[C@@]1(C)O[C@@H]1CC=C(C)C` [Fumagillin]: the Euclidean distance is 4.57.

Turning to `O=C(NC1CCNCC1)c1n[nH]cc1NC(=O)c1c(Cl)cccc1Cl`, the Euclidean distance amounted to 2.81.

Regarding `C[C@H](CS)C(=O)N1CCC[C@H]1C(=O)O` [Captopril], the Euclidean distance came to 0.669.

With `O=C(OCc1ccccc1)c1ccccc1` [Benzyl benzoate], the Euclidean distance was 0.936.

Take `CCCC(=O)[O-].[Na+]` [Sodium butyrate]: the Euclidean distance is 1.17.

Consider `N#CCNC(=O)c1ccc(-c2ccnc(Nc3ccc(N4CCOCC4)cc3)n2)cc1` [Momelotinib (CYT387)], for which the Euclidean distance amounted to 3.36.

The molecule `CCc1c2c(nc3ccc(OC(=O)N4CCC(N5CCCCC5)CC4)cc13)-c1cc3c(c(=O)n1C2)COC(=O)[C@]3(O)CC` [Irinotecan HCl Trihydrate] showed an Euclidean distance of 4.47.

Molecule `COC(=O)CCC(=O)CN` [Methyl Aminolevulinate Hydrochloride] returned an Euclidean distance of 0.717.

In turn, `O=C(O)c1ccccc1O` [Salicylic acid] showed an Euclidean distance of 0.898.

`CCCC(=O)Nc1ccc(OCC(O)CNC(C)C)c(C(C)=O)c1` (configuration not stated) [Acebutolol HCl] showed an Euclidean distance of 1.23.

`CC(=O)O[C@H]1C(=O)[C@@]2(C)[C@H]([C@H](OC(=O)c3ccccc3)[C@]3(O)C[C@H](OC(=O)[C@H](O)[C@@H](NC(=O)c4ccccc4)c4ccccc4)C(C)=C1C3(C)C)[C@]1(OC(C)=O)CO[C@@H]1C[C@@H]2O` [Paclitaxel] came in with an Euclidean distance of 4.23.

Turning to `Nc1cc(Cl)c(N=C2NCCN2)c(Cl)c1` [Apraclonidine HCl], the Euclidean distance worked out at 0.828.

Consider `COc1ccccc1OCC(O)CN1CCN(CC(=O)Nc2c(C)cccc2C)CC1` (configuration not stated) [Ranolazine], for which the Euclidean distance was 0.507.

In the case of `C1=N/C2=N/c3ccc(OCCN4CCCC4)c(c3)COC/C=C/COCc3cccc(c3)C(=C1)N2` [Pacritinib (SB1518)], the Euclidean distance is 2.51.

The molecule `CCOC(=O)[C@H](CCc1ccccc1)N[C@@H](C)C(=O)N1[C@H](C(=O)O)C[C@H]2CCCC[C@@H]21` [Trandolapril] yielded an Euclidean distance of 0.864.

On to `CC(=C(CCOC(=O)C(C)C)SSC(CCOC(=O)C(C)C)=C(C)N(C=O)Cc1cnc(C)nc1N)N(C=O)Cc1cnc(C)nc1N` (stereo in doubt) [Sulbutiamine], for which the Euclidean distance amounted to 0.854.

In turn, `CCN(CCO)CCCC(C)Nc1ccnc2cc(Cl)ccc12` (configuration not stated) [Hydroxychloroquine Sulfate] displayed an Euclidean distance of 2.6.

`CC(C)c1onc(-c2c(Cl)cccc2Cl)c1COc1ccc(/C=C/c2cccc(C(=O)O)c2)c(Cl)c1`: the Euclidean distance amounted to 1.01.

For the molecule `OC(Cn1cncn1)(Cn1cncn1)c1ccc(F)cc1F` [Fluconazole], the Euclidean distance stood at 1.41.

For the molecule `Cc1ccc(=O)n(-c2ccccc2)c1` [Pirfenidone], the Euclidean distance was found to be 1.64.

`CN(C)CCC=C1c2ccccc2CCc2ccccc21` [Amitriptyline HCl] returned an Euclidean distance of 1.54.

The molecule `CO[C@@H]1[C@@H](O[C@@H]2O[C@H](C)[C@@H](O[C@H]3C[C@@](C)(O)[C@@H](OC(=O)CC(C)C)[C@H](C)O3)[C@H](N(C)C)[C@H]2O)[C@@H](CC=O)C[C@@H](C)[C@@H](O)/C=C/C=C/C[C@@H](C)OC(=O)C[C@H]1OC(C)=O` [Josamycin] yielded an Euclidean distance of 0.712.

The molecule `C[C@H]1NCc2cc(-c3ccc4c(=O)c(C(=O)O)cn(C5CC5)c4c3OC(F)F)ccc21` [Garenoxacin] had an Euclidean distance of 0.678.

On to `Cc1ccc2c(c1)C(=O)C1(O)CCN(c3ccccc3)C1=N2` (single isomer, unassigned; (-)) [(-)-Blebbistatin], for which the Euclidean distance is 1.36.

As for `C=CCCCCCCCCC(=O)[O-].C=CCCCCCCCCC(=O)[O-].[Zn+2]` [Zinc Undecylenate], the Euclidean distance is 1.09.
